In PubChem BioAssay (NCATS):
Inconclusive results are not listed. A call without a number means that no potency is given here. The source made the active and inactive calls. Calls come from the whole dose curve; as a rule, active = well fitted inhibition curve with a large enough effect; inconclusive = small, poorly fitted or top-dose-only effect; inactive = no such curve, though single readings can be large or run the other way.

Biological target: Cytochrome P450 3A7 (Homo sapiens) (UniProt P24462)
Experiment: Cytochrome P450 family 3 subfamily A member 7 (CYP3A7) small molecule antagonists: luciferase biochemical qHTS assay (AID 1963596); note: nearly all actives have a fitted effect of over 40% in size
Settings: P450-Glo CYP3A7 enzyme luminescence, 1 h; series mostly up to 57.4 µM
Procedure, shortened: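 Luminescence from luciferin released by CYP3A7 from a proluciferin substrate, read 20 min after detection reagent. Compound and enzyme-substrate mix sat 10 min before NADPH regeneration solution; reaction ran 1 h at room temperature.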
Potency is the fitted concentration of half-maximal effect.

Cytochrome P450 3A7 (Homo sapiens), sequence (P24462 whole entry, looked up): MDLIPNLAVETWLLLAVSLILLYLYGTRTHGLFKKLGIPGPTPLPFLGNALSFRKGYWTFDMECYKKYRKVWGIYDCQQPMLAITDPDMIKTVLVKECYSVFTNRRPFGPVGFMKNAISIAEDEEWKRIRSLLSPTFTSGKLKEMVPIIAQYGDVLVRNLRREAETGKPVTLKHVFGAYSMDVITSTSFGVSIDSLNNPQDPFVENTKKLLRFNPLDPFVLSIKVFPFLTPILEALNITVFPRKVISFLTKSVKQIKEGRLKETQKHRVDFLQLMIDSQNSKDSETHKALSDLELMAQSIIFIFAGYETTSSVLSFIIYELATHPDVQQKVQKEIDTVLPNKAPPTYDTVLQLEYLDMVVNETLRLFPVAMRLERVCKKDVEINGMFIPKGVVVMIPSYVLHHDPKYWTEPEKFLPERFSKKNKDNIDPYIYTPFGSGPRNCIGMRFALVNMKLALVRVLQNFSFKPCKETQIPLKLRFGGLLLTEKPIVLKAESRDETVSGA

Question: How did the Potency turn out when `CCc1ccc(C2=CC(c3c(F)cccc3Cl)n3c(nc4ccccc43)N2)cc1` (centres undefined) was run?
Answer: The Potency was “inactive”.

Question: `COc1cc(C(=O)NC(=S)Nc2cccc(NC(=O)c3ccccc3)c2)cc(OC)c1OC` was tested. Which Potency did it give?
Answer: The Potency was “inactive”.

Question: How did the Potency turn out when `Cc1nc(C)c(-c2ccc(C3CCC(CC(=O)O)CC3)cc2)nc1C(N)=O` (centres undefined) was run?
Answer: Its Potency is “inactive”.

Question: Which Potency does the source give for `NCc1c[nH]c(=S)n1C1CCc2c(F)cc(F)cc2C1` (centres undefined) here?
Answer: Its Potency is 15.1 µM (active).

Question: How did the Potency turn out when `CC(C)(C)CCN1C[C@@H]2C(CNC(=O)c3cc(Cl)cc(Cl)c3)[C@@H]2C1` (some centres undefined) was run?
Answer: Its Potency is “inactive”.

Question: `O=C(Nc1ccc(Cl)c(Cl)c1)C1CC1` was tested. Which Potency did it give?
Answer: The Potency was “inactive”.

Question: How did the Potency turn out when `CCCCC(O)c1ccccc1` (centres undefined) was run?
Answer: The Potency was “inactive”.

Question: `O=S(=O)(O)Oc1ccc(C(c2ccc(OS(=O)(=O)O)cc2)c2ccccn2)cc1` was tested. Which Potency did it give?
Answer: The Potency was “inactive”.

Question: Which Potency does the source give for `CNC(=O)COC(=O)N1CCC(CCc2ccc(Cl)cc2)CC1` here?
Answer: Its Potency is “inactive”.

Question: How did the Potency turn out when `N[C@H](CO)C(=O)O` was run?
Answer: The Potency was “inactive”.

Question: With `CC(=O)O[C@@H]1C(=O)O[C@@H]2[C@H]1OC(=O)[C@@H]2OC(C)=O` as the compound, how does the Potency read?
Answer: Its Potency is “inactive”.

Question: `COC(=O)CCC[N+](C)(C)C` was tested. Which Potency did it give?
Answer: Its Potency is “inactive”.

Question: `COC(=O)C(CN)c1c[nH]c2ccc(OC)cc12` (centres undefined) was tested. Which Potency did it give?
Answer: The Potency was “inactive”.

Question: How did the Potency turn out when `O=C(O)c1ccc(Cc2c(-c3cccc(-c4ccccc4)c3)[nH]n(-c3nc(C(=O)O)cs3)c2=O)cc1` was run?
Answer: The Potency was “inactive”.

Question: `FCOC(C(F)(F)F)C(F)(F)F` was tested. Which Potency did it give?
Answer: The Potency was “inactive”.

Question: Which Potency does the source give for `CCCCc1c(-c2ccc(OC)cc2)[nH]c2nccnc12` here?
Answer: The Potency was “inactive”.

Question: Which Potency does the source give for `O=C(O)c1cccc(-c2ccc(-c3cn(C(=O)N4CCCCC4Cc4ccccc4)nn3)cc2)c1` (centres undefined) here?
Answer: The Potency was “inactive”.

Question: With `CCCCCCCCCCCCCCCCCC[N+](C)(C)CCC[Si](OC)(OC)OC` as the compound, how does the Potency read?
Answer: The Potency was “inactive”.

Question: With `CCc1ccc(CN(Cc2ccco2)C(=O)COc2ccccc2Cl)cc1` as the compound, how does the Potency read?
Answer: Its Potency is “inactive”.

Question: With `Cc1cc(C)cc(NC(=O)CSc2c(C(C)C)cnc3c2c(=O)n(C)c(=O)n3C)c1` as the compound, how does the Potency read?
Answer: The Potency was “inactive”.

Question: For `O=C1CSc2ccccc2N1Cc1cccc(C(F)(F)F)c1`, which Potency is on record?
Answer: Its Potency is “inactive”.

Question: With `Cc1ccc(-c2nnc(Nc3ccccc3)c3ccccc23)cc1S(=O)(=O)NCc1nc2ccccc2[nH]1` as the compound, how does the Potency read?
Answer: Its Potency is “inactive”.

Question: How did the Potency turn out when `CN(C)CC1CCOC1(c1ccccc1)c1ccccc1` (centres undefined) was run?
Answer: The Potency was “inactive”.

Question: With `Cc1ccc(S(=O)(=O)Nc2nc3n(n2)C(c2ccc(F)cc2)C=C(c2ccccc2)N3)cc1` (centres undefined) as the compound, how does the Potency read?
Answer: Its Potency is “inactive”.

Question: For `Cn1c(=O)c2c(nc(CN3CCN(C(=O)C4CC4)CC3)n2Cc2cccc(F)c2)n(C)c1=O`, which Potency is on record?
Answer: The Potency was “inactive”.

Question: How did the Potency turn out when `O=[N+]([O-])c1ccc(Oc2ccc(N=C=S)cc2)cc1` was run?
Answer: The Potency was 2.39 µM (active).

Question: With `COc1ccc(-c2cnc(-c3cccc4c3-c3ccccc3C4=O)o2)cc1` as the compound, how does the Potency read?
Answer: The Potency was “inactive”.

Question: With `CC(=O)NC[C@H]1CN(c2ccc(N3CCN(C(=O)CO)CC3)c(F)c2)C(=O)O1` as the compound, how does the Potency read?
Answer: Its Potency is “inactive”.

Question: For `CN1CC2CN(c3ccc4oc5ccccc5c(=O)c4c3)CC2C1` (centres undefined), which Potency is on record?
Answer: The Potency was “inactive”.

Question: For `CCOc1ccc(C(NC(=O)c2cc(OC)c(OC)c(OC)c2)c2cc(Cl)c3cccnc3c2O)cc1` (centres undefined), which Potency is on record?
Answer: Its Potency is “inactive”.

Question: How did the Potency turn out when `Nc1ccn(C2O[C@H](CO)[C@@H](O)[C@@H]2O)c(=O)n1` (some centres undefined) was run?
Answer: The Potency was “inactive”.

Question: With `S=C=Nc1ccc(N=C=S)cc1` as the compound, how does the Potency read?
Answer: The Potency was “inactive”.

Question: `NC(=O)c1ncn(C2OC(CO)C(O)C2O)n1` (centres undefined) was tested. Which Potency did it give?
Answer: The Potency was “inactive”.

Question: Which Potency does the source give for `N[C@@H]1CCCCN(c2c(F)cc3c(=O)c(C(=O)O)cn(C4CC4)c3c2Cl)C1` here?
Answer: The Potency was “inactive”.

Question: How did the Potency turn out when `N#C/C(=C/c1ccccc1Cl)c1nc2ccccc2c(=O)[nH]1` was run?
Answer: The Potency was “inactive”.

Question: With `O=c1[nH]ccc2cc(OC3CCNCC3)ccc12` as the compound, how does the Potency read?
Answer: The Potency was “inactive”.

Question: `CC(=O)Nc1ccc(C)cc1-c1nc2ccccc2n(CC(=O)Nc2cc(Cl)ccc2C)c1=O` was tested. Which Potency did it give?
Answer: Its Potency is “inactive”.

Question: `NC(=O)c1cccc2cn(-c3ccc(C4CCCNC4)cc3)nc12` (centres undefined) was tested. Which Potency did it give?
Answer: Its Potency is “inactive”.

Question: With `CCOc1ccc(NC(=O)Cn2cc(C(=O)c3cccs3)c3ccccc32)cc1` as the compound, how does the Potency read?
Answer: Its Potency is “inactive”.
